This passage reports max response, outcome and Potency results from PubChem BioAssay (NCATS).

Records with an inconclusive call do not appear. Values without a mark were called inactive. The source made the active and inactive calls. Calls come from the whole dose curve; as a rule, active = well fitted inhibition curve with a large enough effect; inconclusive = small, poorly fitted or top-dose-only effect; inactive = flat fitted curve, though single readings scatter.

One experiment has as its system CRL-7250. Nature of the experiment: Cytotoxic Profiling of Annotated Libraries Using Quantitative High-Throughput Screening (AID 1296008). For max response: % is set by controls: 0 for no effect and ±100 for the full control effect. Conditions: Five cell lines viability, CellTiter-Glo ATP luminescence, 48-72 h; max response: active compounds read low. An outline of the steps:
(§1)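 Compounds were pin-transferred onto cells and incubated 48 or 72 hr at 37 degree Celsius, 95% humidity. CellTiter-Glo was added, plates sat 10 min at room temperature, then ATP-coupled luminescence was imaged as the viability read-out.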
A general note: In ATP-based viability assays light output follows the ATP content of the culture.

For the next experiment, the system named is KB-3-1. The experiment is described as above. Conditions: Five cell lines viability, CellTiter-Glo ATP luminescence, 48-72 h; max response: active compounds read low. The essentials:
as §1

The next experiment relates to NIH3T3. The description is as above. Conditions: Five cell lines viability, CellTiter-Glo ATP luminescence, 48-72 h; max response: active compounds read low. The essentials: as §1
The next experiment deals with HEK293. Described as above. Conditions: Five cell lines viability, CellTiter-Glo ATP luminescence, 48-72 h; max response: active compounds read low. The essentials:
as §1

The subject of another experiment is HEK293T. Nature of the experiment: qHTS assay to identify novel small-molecules to repurpose for Merkel cell carcinoma treatment (AID 1296009). To be noted: MCC and control cell lines, CellTiter-Glo viability, 72 h. The essentials:
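Cells exposed to NPC (8-point) and MIPE (11-point) compound dilutions for 72 hr at 37 degree celsius; viability read by CellTiter-Glo luminescence, normalized to no-cell and DMSO in-plate controls.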
On the technique in general: Quantitative high-throughput screening tests each substance at several concentrations.
Note: nearly all actives have a fitted effect of over 60% in size.
Potency is the fitted concentration of half-maximal effect.

Regarding `O=C(NCCN1CCC(n2c(=O)[nH]c3ccccc32)CC1)c1cc2cc(F)ccc2[nH]1`, the max response in the experiment with CRL-7250 is 4.31%; in the experiment with KB-3-1, 1.32%. For the same compound, the call with NIH3T3 was inactive.
Regarding `C/C=C(/C)C(=O)O[C@@H]1C[C@@H](OC(=O)CC(C)C)C2(C)C3C(=O)C=C(C)C2C3C1(C)C` (some centres not stated), the values for the max response in the experiment on CRL-7250, in the experiment on KB-3-1 and in the experiment with NIH3T3 were 0.438%, 5.54% and -2.22%, respectively.
Turning to `NC(=O)N1CCC(CC(=O)N2CCC(C3c4ncc(Br)cc4CCc4cc(Cl)cc(Br)c43)CC2)CC1` (configuration not stated), the max response in the experiment on CRL-7250 is -10.9%; in the experiment on NIH3T3 it was 2.37%.
Turning to `Cc1c(C(=O)Nc2ccc(N3CCC(N4CCOCC4)CC3)c(C#N)c2)cnn1-c1ccc(Cl)cc1`, the Potency in the experiment with CRL-7250 is 1.16 µM (active); with KB-3-1 it was 1.46 µM (active); in the experiment on NIH3T3, 0.366 µM (active).
In the case of `O=C(Nc1ccccc1Br)NC1CCN(c2ccc(C(F)(F)F)cn2)C1` (configuration not stated), the compound was classed as inactive in the experiment with CRL-7250. Moreover, the max response with KB-3-1 was -16.5%; in the experiment with NIH3T3, -7.45%.
For the compound `C/C1=C\CCC2=CC(OC2=O)C(C)(C)/C=C/C1=O` (configuration not stated), in the experiment on HEK293, the Potency was 6.51 µM (active).
As to `COc1ccccc1N1CCN(c2ncnc3n[nH]c(Br)c23)CC1`, the max response in the experiment with CRL-7250 was -14.5%. For the same compound, the compound was called inactive in the experiment on NIH3T3.
Regarding `C=C(C(=O)OC[C@H]1O[C@@H](OC(=O)/C=C/c2ccccc2)[C@H](O)[C@@H](O)[C@@H]1O)C(O)CO` (some centres not stated), the max response with CRL-7250 was -9.26%; in the experiment on KB-3-1, -8.71%; with NIH3T3 it was 1.83%.
As to `Cc1ccnn1-c1ccc(C(=O)N2CCN(S(=O)(=O)c3ccc(Cl)c(C(F)(F)F)c3)CC2)cc1`, the compound was called inactive in the experiment with CRL-7250. Also, the figures for the max response in the experiment on KB-3-1 and with NIH3T3 were -18.8% and -5.12%, respectively.
`Cc1cc(F)ccc1[C@H]1C[C@@H](N2CCN3C(=O)CC[C@H]3C2)CCN1C(=O)N(C)[C@H](C)c1cc(C(F)(F)F)cc(C(F)(F)F)c1`: the max response in the experiment with CRL-7250 is 2.7%. Further, in the experiment on NIH3T3, the outcome was inactive.
With `CC1(C)SCCN(S(=O)(=O)c2ccc(Oc3ccncc3)cc2)[C@H]1C(=O)NO`, the max response was -1.93% in the experiment on CRL-7250, -10.1% with KB-3-1 and 2.44% in the experiment with NIH3T3.
For the compound `CCN1CCC[C@@H]1CNC(=O)c1ccc2c(c1)NC(=O)c1cccc(C)c1S2`, the max response in the experiment with CRL-7250 was 2.08%. In addition, the result in the experiment on KB-3-1 and in the experiment on NIH3T3 was inactive.
For `COc1ccc2nc3n[nH]c(C)c3c(NCCOCCO)c2c1`, the results for the max response with CRL-7250, in the experiment on KB-3-1 and in the experiment on NIH3T3 were 4.22%, 2.11% and 2.85%, respectively.
Take `Nc1nccc(-c2c(-c3ccc(F)cc3)ncn2C2CCCCC2)n1`: the max response in the experiment on CRL-7250 is -18.7%; in the experiment on KB-3-1, -18.1%. Further, the Potency with NIH3T3 is 16.4 µM (active).
On to `OC[C@H]1O[C@@H](OC/C=C/c2ccc(O)cc2)[C@H](O)[C@@H](O)[C@@H]1O`, for which the max response was -28.9% with CRL-7250, -4.8% in the experiment on KB-3-1 and -11.1% in the experiment on NIH3T3.
Take `C=C(C)C1CC(O)C(C)C12CC(O)C1(C)OC1C2O` (configuration not stated): the figures for the Potency with CRL-7250 and in the experiment with KB-3-1 were 2.59 µM (active) and 3.66 µM (active), respectively. Besides, in the experiment with NIH3T3, the max response was -26.2%.
In the case of `Cn1ccc(NC(=O)c2cc(Oc3ccc(C(=O)N4CCC4)c(F)c3)c3c(c2)OC(C)(C)C3)n1`, the max response in the experiment on CRL-7250 is 3.93%; in the experiment with KB-3-1, 1.91%; in the experiment with NIH3T3, 4.11%.
Regarding `CC(C)c1ccc(NC(=O)c2cccs2)c(-c2nc3ccccc3[nH]c2=O)c1`, the values for the max response in the experiment on CRL-7250 and with NIH3T3 were 4.02% and 0.611%, respectively.
In the same order, the values of `O=C1C[C@]23C=CCN4CCC5c6cc7c(cc6N1[C@@]5(CC2)C43)OCO7` (some centres not stated) are -12% and -4.65%.
As for `N#C/C(=C1\Nc2ccccc2S1)c1ccnc(NCCc2cccnc2)n1`, in the experiment with HEK293, the Potency was 7.31 µM (active).
As to `CCS(=O)c1nc(-c2cccc(OCc3ccccc3)c2)cc(C(F)(F)F)n1` (configuration not stated), the max response in the experiment on CRL-7250 is 1.1%. For the same compound, in the experiment with NIH3T3, the Potency was 18.4 µM (active).
On to `CCCSc1nc(N[C@@H]2C[C@H]2c2ccc(F)c(F)c2)c2nnn([C@@H]3C[C@H](OCCO)[C@@H](O)[C@H]3O)c2n1`, for which the compound was called inactive in the experiment on CRL-7250. Besides, the max response is -26.6% in the experiment with KB-3-1 and -24.3% in the experiment with NIH3T3.
In the case of `CN(CC1COCCO1)S(=O)(=O)Nc1ccc2ccc3ncc(-c4cnn(C)c4)cc3c(=O)c2c1` (configuration not stated), the Potency is 5.8 µM (active) with CRL-7250, 3.26 µM (active) in the experiment with NIH3T3 and 6.51 µM (active) with HEK293T.
As for `CC1=CC2/C=C(\C)CCC3OC(C)(C)OC3CCC(=O)C23C(=O)NC(CC(C)C)C3C1C` (configuration not stated), the results for the max response in the experiment with CRL-7250, with KB-3-1 and in the experiment with NIH3T3 were 4.29%, 3.72% and -3.16%, respectively.
In the same order, the values of `CC(=O)O[C@H]1[C@H](O)C[C@@]2(C)C(CC[C@]3(C)C2CC=C2C4CC(C)(C)CC[C@]4(C(=O)O)CC[C@]23C)C1(C)C` (some centres not stated) are -14.7%, -19.6% and -15.2%.
Regarding `CC1(C)CCCC2(C)C1C(=O)C=C(C(=O)O)C2(O)C(=O)O` (configuration not stated), the values for the max response in the experiment on CRL-7250 and in the experiment on NIH3T3 were -16% and -3.77%, respectively.
